Test results: PubChem BioAssay AID504710 (Sanford-Burnham Center for Chemical Genomics, 2011)
Active and inactive are the calls of the source.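 Rule for the calls: active = inhibition reaching about 16% in any single replicate (limit read from the data); inactive = the rest.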

What follows are compounds tested against Hexokinase HKDC1 (Homo sapiens) (UniProt Q2TB90) (assay: HKDC1 hexokinase inhibitors, confirmation, biochemical, single concentration (AID 504710)). Settings: recombinant HKDC1, G6PDH/diaphorase/resazurin fluorescence; at 20 µM; active compounds read high.
Sequence of Hexokinase HKDC1 (Homo sapiens) (Q2TB90 whole entry, looked up): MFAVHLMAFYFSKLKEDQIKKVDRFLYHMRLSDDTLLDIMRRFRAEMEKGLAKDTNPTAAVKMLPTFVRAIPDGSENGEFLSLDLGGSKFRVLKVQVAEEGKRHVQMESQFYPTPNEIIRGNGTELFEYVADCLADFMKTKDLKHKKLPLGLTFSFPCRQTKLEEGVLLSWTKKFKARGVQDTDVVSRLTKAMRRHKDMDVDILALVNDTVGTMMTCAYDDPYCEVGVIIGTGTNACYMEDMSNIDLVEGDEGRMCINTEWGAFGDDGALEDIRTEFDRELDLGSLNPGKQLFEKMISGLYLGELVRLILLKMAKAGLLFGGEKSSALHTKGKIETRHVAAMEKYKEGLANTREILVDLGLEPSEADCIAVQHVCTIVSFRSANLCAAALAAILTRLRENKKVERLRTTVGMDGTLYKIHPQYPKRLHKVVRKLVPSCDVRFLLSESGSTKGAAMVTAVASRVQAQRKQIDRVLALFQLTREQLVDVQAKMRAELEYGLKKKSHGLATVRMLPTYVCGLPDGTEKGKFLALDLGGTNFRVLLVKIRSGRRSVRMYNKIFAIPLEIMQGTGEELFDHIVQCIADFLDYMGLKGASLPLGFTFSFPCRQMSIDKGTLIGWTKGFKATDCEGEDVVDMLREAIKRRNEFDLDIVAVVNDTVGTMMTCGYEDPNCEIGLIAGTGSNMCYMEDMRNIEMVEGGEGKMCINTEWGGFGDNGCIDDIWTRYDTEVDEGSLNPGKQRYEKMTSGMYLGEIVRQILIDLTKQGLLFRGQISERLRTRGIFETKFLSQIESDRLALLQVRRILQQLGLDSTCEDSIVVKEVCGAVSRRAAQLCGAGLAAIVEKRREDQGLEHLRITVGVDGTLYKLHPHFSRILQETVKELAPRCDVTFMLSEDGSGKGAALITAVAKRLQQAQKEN
For `COc1cc(/C=C2/C(=O)NN(c3ccc(Cl)c(Cl)c3)C2=O)cc([N+](=O)[O-])c1O`, the inhibition was 33.1% (active).
With `CC(NNC(=S)N1CCN(c2ccccn2)CC1)c1nccc2ccccc12` (stereo not drawn) the inhibition was -74.7% (inactive).
With `O=C(/C=C/c1ccc(Br)cc1)NC(=S)Nc1ccc(S(=O)(=O)Nc2nccs2)cc1` the inhibition was 39.5% (active).
`O=C(CSc1n[nH]c(-c2cccnc2)n1)Nc1ccnc2ccccc12` was tested, and the inhibition was 46% (active).
`COc1cc(SC#N)ccc1N=Cc1c(C)[nH]n(-c2ccc(Cl)cc2)c1=O` was tested, and the inhibition was -38.2% (inactive).
With `Cc1ccc(N=c2ssnc2Cl)cc1` the inhibition was -43.7% (inactive).
With `Cc1ccc(-n2c3nc(=O)[nH]c(=O)c-3cc3cc([N+](=O)[O-])ccc32)cc1C` the inhibition was 65.3% (active).
With `CC(=O)NC1C(=O)N(CCN2CCOCC2)c2ccc(Cl)cc21` (stereo not drawn) the inhibition was 60.6% (active).
`O=C(O)c1cc(O)c2c(c1)[C@@H]([C@H]1c3cc(C(=O)O)cc(O)c3C(=O)c3c(O[C@@H]4O[C@H](CO)[C@@H](O)[C@H](O)[C@H]4O)cccc31)c1cccc(O[C@@H]3O[C@H](CO)[C@@H](O)[C@H](O)[C@H]3O)c1C2=O` was tested, and the inhibition was 34.1% (active).
With `CCOC(=O)c1c(NC(=O)CSc2nnnn2-c2ccc(OC)cc2)sc(C)c1C` the inhibition was -42.3% (inactive).
In the case of `Cc1cccc(-n2c3nc(=O)[nH]c(=O)c-3cc3cc([N+](=O)[O-])ccc32)c1`, the inhibition is reported as 46.6% (active).
In the case of `CC(=O)n1cc(N(C(=O)CCl)c2ccc([N+](=O)[O-])cc2)c2ccccc21`, the inhibition is reported as 40.9% (active).
With `CCOC(=O)c1c(C)[nH]c(C2=NNC(=Nc3ccccc3OC)SC2)c1C` the inhibition was -86.4% (inactive).
